Laboratory results from PubChem BioAssay (NCATS).
Inconclusive results are not listed. Calls of active or inactive are those of the source. Unless noted, the call rests on the fitted dose curve; in most records, active means well fitted curve in the direction sought with a large enough effect; inconclusive means small, poorly fitted or top-dose-only effect, or another doubt; inactive means no such curve, though single readings can be large; an effect the other way counts as inactive or inconclusive.

How the values were obtained:
[1] = target: ATP-dependent DNA helicase Q1 (Homo sapiens) (UniProt P46063); assay: qHTS Validation Assay for Inhibitors of RecQ-Like Dna Helicase 1 (RECQ1) (AID 2353)
Sequence of ATP-dependent DNA helicase Q1 (Homo sapiens) (P46063 whole entry, looked up): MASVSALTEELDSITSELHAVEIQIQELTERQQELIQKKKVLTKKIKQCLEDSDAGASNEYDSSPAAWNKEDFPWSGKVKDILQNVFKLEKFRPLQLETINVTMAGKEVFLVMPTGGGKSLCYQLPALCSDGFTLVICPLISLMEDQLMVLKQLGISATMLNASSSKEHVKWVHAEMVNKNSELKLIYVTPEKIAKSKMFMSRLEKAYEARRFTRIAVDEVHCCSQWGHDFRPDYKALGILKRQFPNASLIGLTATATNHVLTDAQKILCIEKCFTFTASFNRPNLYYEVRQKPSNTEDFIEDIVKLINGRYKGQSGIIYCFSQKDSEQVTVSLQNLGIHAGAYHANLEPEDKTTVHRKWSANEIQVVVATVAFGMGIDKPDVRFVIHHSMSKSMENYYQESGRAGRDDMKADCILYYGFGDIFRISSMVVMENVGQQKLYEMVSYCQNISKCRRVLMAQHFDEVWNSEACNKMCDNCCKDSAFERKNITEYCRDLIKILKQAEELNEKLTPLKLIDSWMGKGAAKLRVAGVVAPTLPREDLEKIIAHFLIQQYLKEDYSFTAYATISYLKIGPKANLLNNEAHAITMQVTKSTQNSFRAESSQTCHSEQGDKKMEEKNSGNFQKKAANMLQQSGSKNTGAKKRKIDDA
In short: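 RECQ1T1 50 nM; forked duplex (20 bp + 30-nt ss tails) 200 nM, ATP 2 mM final; pH 8.0, 2 mM MgCl2, 2.5 ug/ml poly(dI-dC); 15 min compound preincubation; discontinuous kinetic read over 2 h at RT.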

[2] = High Content Imaging Cell-Based qHTS for Inhibitors of the mTORC1 Signaling Pathway in MEF (Tsc2-/-, p53-/-) Cells (AID 2666);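 further: percent of cells scored positive for phospho-rpS6 Ser235/236 immunostaining by imaging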
In short: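 MEF Tsc2-/- p53-/- (empty vector), DMEM/10% FBS; cpd 24 h 37 °C; PFA fix, Alexa-488 p-rpS6 S235/236 Ab, Hoechst; imaged; rapamycin-defined inhibition; % positive cells/well.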

[3] = target: Ubiquitin carboxyl-terminal hydrolase 2 (Homo sapiens) (UniProt O75604); assay: qHTS Validation Assay for Inhibitors of Ubiquitin-specific Protease USP2a Using CHOP2 as the Reporter (AID 463106)
Sequence of Ubiquitin carboxyl-terminal hydrolase 2 (Homo sapiens) (O75604 whole entry, looked up): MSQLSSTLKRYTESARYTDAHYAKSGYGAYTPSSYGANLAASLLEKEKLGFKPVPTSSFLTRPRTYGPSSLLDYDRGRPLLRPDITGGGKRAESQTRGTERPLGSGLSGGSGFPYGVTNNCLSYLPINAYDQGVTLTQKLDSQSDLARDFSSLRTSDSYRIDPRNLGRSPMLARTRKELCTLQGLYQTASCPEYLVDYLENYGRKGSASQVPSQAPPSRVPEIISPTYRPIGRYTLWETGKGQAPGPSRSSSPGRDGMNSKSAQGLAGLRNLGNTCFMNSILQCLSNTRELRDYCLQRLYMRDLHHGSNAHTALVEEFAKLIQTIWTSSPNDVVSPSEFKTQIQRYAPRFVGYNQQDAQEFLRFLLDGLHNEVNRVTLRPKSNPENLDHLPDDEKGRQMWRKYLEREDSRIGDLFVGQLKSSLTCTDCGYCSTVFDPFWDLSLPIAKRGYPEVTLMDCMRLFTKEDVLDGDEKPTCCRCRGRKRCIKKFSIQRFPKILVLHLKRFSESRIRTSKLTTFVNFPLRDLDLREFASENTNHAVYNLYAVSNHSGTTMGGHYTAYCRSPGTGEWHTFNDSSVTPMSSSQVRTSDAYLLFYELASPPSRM
In short: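 Fluorescence read-out at Ex 485nm/Em 531nm after 60min RT, following addition of 25nM Ub-CHOP2 plus 25nM reporter substrate to USP2 core (10nM) pretreated 30min with compound. Data normalized to NEM full inhibition; concentration-response curves fitted.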

[4] = target: DNA polymerase III PolC-type (Bacillus subtilis (strain 168)) (UniProt P13267); assay: qHTS Validation Assay for the Inhibitors of DNA Replication in Gram-Positive Bacteria (AID 485295);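 further: reconstituted holoenzyme with PolC plus beta clamp SSB and primase; PicoGreen fluorescence of double-stranded DNA made on primed circular M13 template; series mostly up to about 57 µM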
Sequence of DNA polymerase III PolC-type (Bacillus subtilis (strain 168)) (P13267 whole entry, looked up): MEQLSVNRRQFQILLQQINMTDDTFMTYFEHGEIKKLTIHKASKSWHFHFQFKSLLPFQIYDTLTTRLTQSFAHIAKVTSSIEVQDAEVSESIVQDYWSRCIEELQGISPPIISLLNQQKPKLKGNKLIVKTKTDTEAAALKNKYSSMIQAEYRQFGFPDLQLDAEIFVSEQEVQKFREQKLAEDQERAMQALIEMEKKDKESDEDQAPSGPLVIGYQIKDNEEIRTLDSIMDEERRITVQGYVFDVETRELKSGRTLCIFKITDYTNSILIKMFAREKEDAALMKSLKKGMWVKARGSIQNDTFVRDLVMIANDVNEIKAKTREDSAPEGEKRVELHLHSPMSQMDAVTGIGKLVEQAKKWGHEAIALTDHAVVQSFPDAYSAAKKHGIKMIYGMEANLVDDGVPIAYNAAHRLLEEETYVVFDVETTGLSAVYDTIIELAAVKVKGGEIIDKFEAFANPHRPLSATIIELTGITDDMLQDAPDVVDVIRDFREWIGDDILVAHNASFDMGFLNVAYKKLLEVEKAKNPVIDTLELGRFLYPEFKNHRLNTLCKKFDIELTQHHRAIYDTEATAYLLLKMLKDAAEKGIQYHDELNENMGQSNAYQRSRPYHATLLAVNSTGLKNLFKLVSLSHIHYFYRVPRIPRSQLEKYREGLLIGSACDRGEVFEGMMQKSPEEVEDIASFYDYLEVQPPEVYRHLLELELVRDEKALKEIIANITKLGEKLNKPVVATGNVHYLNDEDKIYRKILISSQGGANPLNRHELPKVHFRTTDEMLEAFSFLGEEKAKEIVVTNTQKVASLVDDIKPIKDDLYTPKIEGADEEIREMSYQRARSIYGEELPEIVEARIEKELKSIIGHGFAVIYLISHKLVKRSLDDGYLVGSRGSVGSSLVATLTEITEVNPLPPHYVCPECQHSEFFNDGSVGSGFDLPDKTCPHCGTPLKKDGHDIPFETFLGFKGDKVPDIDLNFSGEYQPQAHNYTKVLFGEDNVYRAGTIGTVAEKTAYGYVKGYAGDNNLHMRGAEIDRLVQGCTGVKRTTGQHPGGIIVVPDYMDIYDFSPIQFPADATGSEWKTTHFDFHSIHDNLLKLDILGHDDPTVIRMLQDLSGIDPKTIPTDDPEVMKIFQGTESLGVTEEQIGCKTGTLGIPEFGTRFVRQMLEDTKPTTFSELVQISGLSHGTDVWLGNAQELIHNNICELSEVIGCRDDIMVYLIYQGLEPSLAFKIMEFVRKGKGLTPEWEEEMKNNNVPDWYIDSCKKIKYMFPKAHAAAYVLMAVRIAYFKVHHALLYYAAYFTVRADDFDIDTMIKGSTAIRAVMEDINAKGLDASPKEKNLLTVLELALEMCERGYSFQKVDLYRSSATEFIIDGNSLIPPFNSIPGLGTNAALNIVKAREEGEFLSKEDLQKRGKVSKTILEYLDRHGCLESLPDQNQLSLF
In short: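 PicoGreen fluorescence (ex 480–485/em 535–540 nm) reports dsDNA synthesized on ssM13Gori template with dNTPs/NTPs. Enzyme: holoenzyme rebuilt from purified PolC, beta subunit, SSB and primase. Compound preincubated before substrate addition; RT throughout.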

[5] = target: Tumor susceptibility gene 101 protein (Homo sapiens) (UniProt Q99816); assay: qHTS Validation Assay for Iinhibitors of HIV-1 Budding by Blocking the Interaction of PTAP/TSG101 (AID 485342; calls by dose curve)
Sequence of Tumor susceptibility gene 101 protein (Homo sapiens) (Q99816 whole entry, looked up, the tested form may be a part): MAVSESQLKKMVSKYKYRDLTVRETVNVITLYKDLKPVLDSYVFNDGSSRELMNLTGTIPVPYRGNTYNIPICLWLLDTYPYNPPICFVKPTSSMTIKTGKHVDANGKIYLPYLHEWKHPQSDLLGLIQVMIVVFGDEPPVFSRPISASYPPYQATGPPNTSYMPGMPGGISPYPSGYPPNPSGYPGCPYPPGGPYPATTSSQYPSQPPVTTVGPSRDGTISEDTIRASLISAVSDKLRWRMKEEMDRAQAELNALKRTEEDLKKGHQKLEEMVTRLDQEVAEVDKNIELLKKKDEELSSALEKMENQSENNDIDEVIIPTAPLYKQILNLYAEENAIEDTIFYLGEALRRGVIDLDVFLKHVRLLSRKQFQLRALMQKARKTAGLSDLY
In short: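 FP read-out: FITC-PTAP peptide, 50 nM final, binding Tsg101 binding domain, 10 uM final; 20 min r.t.; 10 mM HEPES pH 7.5, 0.15 M NaCl, 0.01% Tween 20, 3 mM EDTA, 0.1 mM TCEP.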

[6] = target: Beta-2 adrenergic receptor (Homo sapiens) (UniProt P07550); assay: qHTS validation assay of beta-arrestin-biased ligands of beta2-adrenergic receptor (AID 485366)
Sequence of Beta-2 adrenergic receptor (Homo sapiens) (P07550 whole entry, looked up): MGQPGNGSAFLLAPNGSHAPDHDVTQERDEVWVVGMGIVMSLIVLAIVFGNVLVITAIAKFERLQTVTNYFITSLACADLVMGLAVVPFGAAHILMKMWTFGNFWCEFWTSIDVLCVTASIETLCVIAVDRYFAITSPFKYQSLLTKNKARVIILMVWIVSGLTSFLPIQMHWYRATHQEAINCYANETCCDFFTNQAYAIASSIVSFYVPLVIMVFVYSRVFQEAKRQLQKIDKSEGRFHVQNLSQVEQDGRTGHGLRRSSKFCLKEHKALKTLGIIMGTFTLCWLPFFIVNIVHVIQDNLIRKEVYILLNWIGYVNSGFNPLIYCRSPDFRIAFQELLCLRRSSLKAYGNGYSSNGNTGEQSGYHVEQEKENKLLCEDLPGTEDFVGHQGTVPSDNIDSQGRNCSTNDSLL
In short: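 Agonist activity is measured as luciferase luminescence downstream of beta-arrestin recruitment to recombinant beta2-AR in Tango cells. Exposure lasts 18 hr at 37 degrees C, and curves are categorized by r2, response size and activity.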

[7] = target: Thioredoxin reductase 1, cytoplasmic (Rattus norvegicus) (UniProt O89049); assay: qHTS Assay for Substrates of Mammalian Selenoprotein Thioredoxin Reductase 1 (TrxR1) (AID 488772);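 further: series mostly up to about 57 µM; a drop in NADPH fluorescence below the no-compound background marks a TrxR1 substrate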
Sequence of Thioredoxin reductase 1, cytoplasmic (Rattus norvegicus) (O89049 whole entry, looked up): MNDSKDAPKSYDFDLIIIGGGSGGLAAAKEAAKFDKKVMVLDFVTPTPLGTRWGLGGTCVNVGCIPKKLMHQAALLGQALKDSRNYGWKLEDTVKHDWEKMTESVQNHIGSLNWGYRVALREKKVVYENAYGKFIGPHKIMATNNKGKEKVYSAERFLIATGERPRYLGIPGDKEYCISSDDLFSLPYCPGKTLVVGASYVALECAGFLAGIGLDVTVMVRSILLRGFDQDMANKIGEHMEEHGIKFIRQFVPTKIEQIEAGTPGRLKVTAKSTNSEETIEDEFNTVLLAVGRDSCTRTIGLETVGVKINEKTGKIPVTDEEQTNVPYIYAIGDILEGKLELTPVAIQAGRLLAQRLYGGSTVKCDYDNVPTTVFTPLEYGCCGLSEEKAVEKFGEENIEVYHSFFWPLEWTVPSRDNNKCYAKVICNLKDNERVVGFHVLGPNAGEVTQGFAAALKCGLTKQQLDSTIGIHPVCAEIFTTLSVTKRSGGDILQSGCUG
In short: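 In this dual-purpose format, potential substrates are identified from the first fluorescence read after selenite addition, not from the 8-minute delta. Rat enzyme is preincubated with NADPH and then with compound at ~22 deg C.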

[8] = target: Flap endonuclease 1 (Homo sapiens) (UniProt P39748); assay: qHTS Validation Assay for the Inhibitors of Human Flap endonuclease 1 (FEN1) (AID 488816)
Sequence of Flap endonuclease 1 (Homo sapiens) (P39748 whole entry, looked up): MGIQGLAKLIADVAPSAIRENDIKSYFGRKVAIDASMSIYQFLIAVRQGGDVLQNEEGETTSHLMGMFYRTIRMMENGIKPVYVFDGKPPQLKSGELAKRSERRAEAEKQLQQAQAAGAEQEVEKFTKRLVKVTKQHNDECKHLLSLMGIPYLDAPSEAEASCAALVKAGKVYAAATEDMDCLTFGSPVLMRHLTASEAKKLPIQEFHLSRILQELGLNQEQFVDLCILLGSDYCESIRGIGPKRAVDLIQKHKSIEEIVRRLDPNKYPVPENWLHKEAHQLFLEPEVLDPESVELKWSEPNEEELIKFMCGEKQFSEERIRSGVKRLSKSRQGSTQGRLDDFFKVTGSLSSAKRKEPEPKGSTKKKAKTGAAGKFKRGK
In short: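 Enzyme reagent 10 nM; cpds pinned; 15 min RT preinc.; substrate 50 nM final; reads t=0 and 15 min; no-enzyme buffer wells as neg. control; normalized data, 4-parameter Hill fit.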

[9] = target: Ferritin light chain (Equus caballus) (UniProt P02791); assay: qHTS Validation Assay for Identification of Novel General Anesthetics (AID 2323); further: series mostly up to about 77 µM
Sequence of Ferritin light chain (Equus caballus) (P02791 2-175 limits assumed): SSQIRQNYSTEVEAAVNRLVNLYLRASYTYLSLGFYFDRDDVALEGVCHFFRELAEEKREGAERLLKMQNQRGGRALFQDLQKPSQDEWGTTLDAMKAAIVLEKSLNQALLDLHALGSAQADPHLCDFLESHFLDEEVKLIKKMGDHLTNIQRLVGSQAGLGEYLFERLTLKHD
In short: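 10 uM horse-spleen apoferritin + 1-AMA (50% saturated, PBS); cpd pin-transferred, 10 min RT. Ex 380/Em 535 nm endpoint. Activity normalized between free 1-AMA and 1-AMA/apoferritin; 4-parameter Hill fit of concentration-response.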

[10] = High Content Imaging Cell-Based qHTS for Inhibitors of the mTORC1 Signaling Pathway in MEF Cells (AID 2667);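 further: Tsc2-/- p53-/- MEFs stably re-expressing wild-type Tsc2 exposed 24 h; series mostly up to about 38 µM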
In short: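 Read-out is the share of phospho-rpS6-positive cells per well, from Hoechst-normalized Alexa-488 Ser235/236 staining imaged on IN Cell. Cells: WT Tsc2-expressing Tsc2-/-, p53-/- MEFs exposed to compound for 24 hrs.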

[11] = Cytometry Cell-Based qHTS for Inhibitors of the mTORC1 Signaling Pathway in MEF cells (AID 2668);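 further: Tsc2-/- p53-/- mouse embryonic fibroblasts stably re-expressing wild-type Tsc2; percent cells positive for phospho-rpS6 Ser235/236 relative to propidium iodide stain; series mostly up to about 38 µM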
In short: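 Read-out: phospho-rpS6 Ser235/236 immunofluorescence normalized to propidium iodide intensity, scored as % active cells against a rapamycin (7.5 nM) threshold. Cells: Tsc2-/-, p53-/- MEFs stably expressing WT Tsc2, compound-treated 24 hrs at 37 degree Celsius.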

[12] = Cytometric Cell-Based qHTS for Inhibitors of the mTORC1 Signaling Pathway in MEF (Tsc2-/-, p53-/-) Cells (AID 2660);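 further: Tsc2 and p53 null MEFs carrying empty vector with compound for 24 h; percent of cells above a phospho-rpS6 to PI ratio cutoff in each well; series mostly up to about 38 µM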
In short: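 Readout: Alexa-488 phospho-rpS6 (Ser235/236) intensity divided by PI intensity, thresholded against 7.5 nM rapamycin wells and reported as % positive cells. PI cell count served as the viability measure. Compound exposure was 24 hrs at 37 degree Celsius.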

[13] = Validation screen for small molecules that induce DNA re-replication in MCF 10A normal breast cells (AID 463097); further: nearly all actives have a fitted effect of over 60% in size
In short: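 250 MCF 10A cells/well; compound pin-transferred; 48 hr, 37 C, 5% CO2; Hoechst 40 min; imaged 405/500-530 nm. Hits = more high-intensity nuclei.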

[14] = qHTS Validation Assay to Find Inhibitors of Chronic Active B-Cell Receptor Signaling (AID 485345; active means well fitted curve in the direction sought with a large enough effect in the main read-out, with a control signal flat, not every such curve was filed as active)
In short: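 TMD8 ABC-DLBCL cells stably carrying doxycycline-inducible IkappaBalpha–green luciferase fusion plus unfused red luciferase; compounds 46 uM to 3 nM, 4 h at 37C with doxycycline. Corrected green/red luminescence ratio normalized to 10 uM MG-132 and basal cell wells; curves fitted.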

[15] = target: ATP-dependent 6-phosphofructokinase (Trypanosoma brucei brucei) (UniProt O15648); assay: qHTS Validation Assay to Find Inhibitors of T. brucei phosphofructokinase (AID 485368)
In short: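 Inhibition derived from concentration-response curves of luminescence, ranked by r2, response size and curve class; the underlying reaction used 1.25 nM PFK, 0.1 mM ATP and 0.5 mM F6P, 45 min, room temperature.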

[16] = Quantitative high throughput screen for delayed death inhibitors of the malarial parasite plastid, 96 hour incubation (AID 488745);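 further: luciferase-expressing P. falciparum in erythrocytes at 2% hematocrit and 0.1% parasitemia; series mostly up to about 29 µM; nearly all actives have a fitted effect of over 70% in size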
In short: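 Luciferase-expressing P. falciparum, infected RBCs 2% Hct/0.1% parasitemia (final); 96 h cpd exposure, 37 C, 5% CO2; RPMI 1640 + 0.5% Albumax, bicarbonate, gentamycin. Readout: luminescence loss = growth inhibition.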

[17] = target: M-phase phosphoprotein 8 (Homo sapiens) (UniProt Q99549); assay: qHTS Validation Assay for Inhibitors for MPP8 Chromodomain Interactions with Methylated Histone Tails (AID 488949);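 further: AlphaScreen signal from MPP8 chromodomain bound to biotinylated H3K9me3 peptide; top concentration of the series differs between compounds; nearly all actives have a fitted effect of over 55% in size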
In short: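 AlphaScreen read-out: streptavidin donor and nickel chelate acceptor beads (final 10 ug/mL), 30 min in the dark at RT. Complex of 50 nM MPP8 and 50 nM b-H3(1-18)K9me3 peptide had been exposed to compounds for 30 min beforehand.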

Measured: Potency

CNCCC(Oc1ccc(C(F)(F)F)cc1)c1ccccc1 (stereo not drawn)
inactive: [1] | [2] | [3] | [4] | [5] | [6] | [7] | [8]

COC(=O)C1=C(C)NC(C)=C(C(=O)OC)C1c1ccccc1[N+](=O)[O-]
not listed: [12] | [13] | [14] | [15] | [16] | [17]
inactive: all other assays above

CC1=C(/C=C/C(C)=C/C=C/C(C)=C/C(=O)O)C(C)(C)CCC1
not listed: [2] | [9] | [13] | [14] | [15] | [16] | [17]
inactive: all other assays above

C[C@](N)(Cc1ccc(O)cc1)C(=O)O
not listed: [2] | [16] | [17]
inactive: all other assays above

CC(CN1c2ccccc2Sc2ccccc21)N(C)C (stereo not drawn)
not listed: [2] | [10] | [11] | [13] | [15] | [16] | [17]
inactive: all other assays above

CNC(=O)Oc1ccc2c(c1)[C@]1(C)CCN(C)[C@@H]1N2C
not listed: [2] | [15] | [17]
inactive: all other assays above

NC1CCN(c2cccc(Cl)n2)CC1
not listed: [2]
inactive: all other assays above
